Reference: PubChem BioAssay (NCI)
About 79,000 compounds went through this panel and 15% of them were active in at least one assay; those are over-represented in the sample as a whole. A number with no mark means an inactive call. Active and inactive are the calls of the source. No stated cut-off is given here; in the data, active means growth inhibition above about 70%; inactive means the rest.

Assays:
[1] = NCI Yeast Anticancer Drug Screen. Data for the rad52 strain (AID 147);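 further: 0% = growth of vehicle-treated control cultures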; conditions: S. cerevisiae rad52 mutant growth inhibition, hits give high values
In short: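 Compounds are applied to a genetically defined yeast strain lacking normal DNA damage repair, and inhibition of growth is expressed relative to cultures given vehicle only.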

[2] = NCI Yeast Anticancer Drug Screen. Data for the rad50EPP+ strain (AID 151);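 further: 0% = growth of vehicle-treated control cultures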; conditions: S. cerevisiae rad50 mutant strain, hits give high values
In short: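 Compounds were applied to the rad50EPP+ yeast strain, which bears a defined DNA repair alteration, and growth inhibition was determined relative to vehicle-treated cultures.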

[3] = NCI Yeast Anticancer Drug Screen. Data for the mgt1 strain (AID 153); conditions: S. cerevisiae mgt1 mutant growth inhibition, hits give high values
In short: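 Strain: mgt1 yeast, one of a set carrying defined DNA damage repair or cell cycle control alterations. Compound-treated growth compared with vehicle.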

[4] = NCI Yeast Anticancer Drug Screen. Data for the rad50 strain (AID 155);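 further: 0% = growth of vehicle-only cultures of the same strain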; conditions: S. cerevisiae rad50 strain growth inhibition, hits give high values
In short: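 Genetically altered yeast (DNA repair pathway); compound treatment; growth inhibition vs vehicle ctrl.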

[5] = NCI Yeast Anticancer Drug Screen. Data for the mec2-1 strain (AID 157); conditions: S. cerevisiae mec2-1 strain, hits give high values
In short: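 Strain: mec2-1 (DNA repair/cell cycle alteration). Compound exposure, then growth measured; inhibition expressed relative to vehicle.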

[6] = NCI Yeast Anticancer Drug Screen. Data for the rad14 strain (AID 159);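 further: 0% = growth of vehicle-treated control cultures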; conditions: S. cerevisiae rad14 strain growth inhibition, hits give high values
In short: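 Test compounds were applied to a repair-deficient yeast strain. Its growth was then compared with that of cultures given vehicle alone, and inhibition was expressed relative to those controls.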

[7] = NCI Yeast Anticancer Drug Screen. Data for the sgs1 mgt1 strain (AID 161);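 further: 0% = growth of cultures given vehicle only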; conditions: S. cerevisiae sgs1 mgt1 strain, hits give high values
In short: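 Genetically altered yeast, compound exposure, growth inhibition relative to vehicle.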

[8] = NCI Yeast Anticancer Drug Screen. Data for the CLN2oe strain (AID 163);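 further: 0% = growth of vehicle-only control cultures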; conditions: S. cerevisiae CLN2oe strain, hits give high values
In short: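 Growth of a genetically modified yeast strain is measured after compound exposure and compared with cultures given vehicle alone.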

[9] = NCI Yeast Anticancer Drug Screen. Data for the cln2 rad14 strain (AID 165);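 further: 0% = growth equal to vehicle treated cultures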; conditions: S. cerevisiae cln2 rad14 strain, hits give high values
In short: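 Compounds are applied to the cln2 rad14 yeast strain, and growth is then compared with that of vehicle-treated cultures to give inhibition.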

[10] = NCI Yeast Anticancer Drug Screen. Data for the bub3 strain (AID 167); conditions: S. cerevisiae bub3 mutant strain, hits give high values
In short: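 Yeast carrying a defined mutation is treated with each compound, and growth is compared with that of vehicle-exposed cells to give inhibition.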

[11] = NCI Yeast Anticancer Drug Screen. Data for the wt2 strain (AID 169);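 further: 0% = growth of vehicle-treated yeast cultures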; conditions: S. cerevisiae wt2 strain growth inhibition, hits give high values
In short: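 This strain belongs to a panel of yeast strains with defined genetic alterations in DNA damage repair or cell cycle control. Compounds are applied, and growth inhibition is measured against vehicle-treated cultures.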

[12] = NCI Yeast Anticancer Drug Screen. Data for the mlh1 strain (AID 171);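 further: 0% = growth of vehicle-treated control cultures of the same strain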; conditions: S. cerevisiae mlh1 strain growth inhibition, hits give high values
In short: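 Growth of the mutant yeast strain after compound exposure, expressed as inhibition relative to vehicle-only controls.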

[13] = NCI Yeast Anticancer Drug Screen. Data for the sgs1 strain (AID 173);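 further: 0% = growth of vehicle-only control cultures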; conditions: S. cerevisiae sgs1 mutant, hits give high values
In short: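 Growth of a yeast strain bearing a defined genetic alteration is measured after compound treatment. Inhibition is expressed relative to vehicle-only controls.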

[14] = NCI Yeast Anticancer Drug Screen. Data for the mlh1 rad18 strain (AID 175); conditions: S. cerevisiae mlh1 rad18 strain growth inhibition, hits give high values
In short: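 Read-out is yeast growth inhibition, calculated against vehicle-only controls. The compound was applied to a strain engineered with DNA damage repair alterations.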

[15] = NCI Yeast Anticancer Drug Screen. Data for the rad18 strain (AID 177); conditions: S. cerevisiae rad18 mutant growth inhibition, hits give high values
In short: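 Growth of the mutant yeast strain after compound exposure, normalised to vehicle-only cultures.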

[16] = NCI Yeast Anticancer Drug Screen. Data for the wt1 strain (AID 149);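 further: 0% = growth of vehicle-treated wt1 cultures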; conditions: S. cerevisiae wt1 strain (SPY 50644) growth inhibition, hits give high values
In short: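 wt1 yeast, compound-treated; % growth inhibition vs vehicle control.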

[17] = at 5.0 µM (retest, dose inferred, filed as 0.5)
[18] = at 50.0 µM (retest, dose inferred, filed as 5.0)

O=[N+]([O-])c1ccc(C(c2c[nH]c3ccccc23)c2c[nH]c3ccccc23)cc1
growth inhibition ([1]; at 1.2 µM): 82% (active) | growth inhibition ([1]; at 3.7 µM): 97% (active) | growth inhibition ([1]; at 11.0 µM): 95% (active) | growth inhibition ([1]; at 33.0 µM): 90% (active) | growth inhibition ([1]; at 100.0 µM): 82% (active) | growth inhibition ([2]; at 1.2 µM): 10% | growth inhibition ([2]; at 3.7 µM): 9% | growth inhibition ([2]; at 11.0 µM): 3% | growth inhibition ([2]; at 33.0 µM): 2% | growth inhibition ([2]; at 100.0 µM): -14% | growth inhibition ([3]; at 1.2 µM): 18% | growth inhibition ([3]; at 3.7 µM): 99% (active) | growth inhibition ([3]; at 11.0 µM): 97% (active) | growth inhibition ([3]; at 33.0 µM): 94% (active) | growth inhibition ([3]; at 100.0 µM): 87% (active) | growth inhibition ([4]; at 1.2 µM): 84% (active) | growth inhibition ([4]; at 3.7 µM): 85% (active) | growth inhibition [4, 17]: 79% (active) | growth inhibition ([4]; at 11.0 µM): 94% (active) | growth inhibition ([4]; at 33.0 µM): 89% (active) | growth inhibition [4, 18]: 89% (active) | growth inhibition ([4]; at 50.0 µM): 93.2% (active) | growth inhibition ([4]; at 100.0 µM): 79% (active) | growth inhibition ([5]; at 1.2 µM): 22% | growth inhibition ([5]; at 3.7 µM): 99% (active) | growth inhibition [5, 17]: 10% | growth inhibition ([5]; at 11.0 µM): 97% (active) | growth inhibition ([5]; at 33.0 µM): 94% (active) | growth inhibition [5, 18]: 95% (active) | growth inhibition ([5]; at 50.0 µM): 93.8% (active) | growth inhibition ([5]; at 100.0 µM): 88% (active) | growth inhibition ([6]; at 1.2 µM): 25% | growth inhibition ([6]; at 3.7 µM): 98% (active) | growth inhibition ([6]; at 11.0 µM): 97% (active) | growth inhibition ([6]; at 33.0 µM): 93% (active) | growth inhibition ([6]; at 100.0 µM): 84% (active) | growth inhibition [7, 17]: 82% (active) | growth inhibition [7, 18]: 95% (active) | growth inhibition ([7]; at 50.0 µM): 92.9% (active) | growth inhibition ([8]; at 1.2 µM): 40% | growth inhibition ([8]; at 3.7 µM): 98% (active) | growth inhibition ([8]; at 11.0 µM): 96% (active) | growth inhibition ([8]; at 33.0 µM): 92% (active) | growth inhibition ([8]; at 100.0 µM): 86% (active) | growth inhibition [9, 17]: 14% | growth inhibition [9, 18]: 93% (active) | growth inhibition ([9]; at 50.0 µM): 88.1% (active) | growth inhibition ([10]; at 1.2 µM): 24% | growth inhibition ([10]; at 3.7 µM): 98% (active) | growth inhibition [10, 17]: 45% | growth inhibition ([10]; at 11.0 µM): 96% (active) | growth inhibition ([10]; at 33.0 µM): 93% (active) | growth inhibition [10, 18]: 96% (active) | growth inhibition ([10]; at 50.0 µM): 94.3% (active) | growth inhibition ([10]; at 100.0 µM): 86% (active) | growth inhibition ([11]; at 1.2 µM): 9% | growth inhibition ([11]; at 3.7 µM): 98% (active) | growth inhibition ([11]; at 11.0 µM): 97% (active) | growth inhibition ([11]; at 33.0 µM): 94% (active) | growth inhibition ([11]; at 100.0 µM): 88% (active) | growth inhibition ([12]; at 1.2 µM): 33% | growth inhibition ([12]; at 3.7 µM): 98% (active) | growth inhibition ([12]; at 11.0 µM): 97% (active) | growth inhibition ([12]; at 33.0 µM): 94% (active) | growth inhibition ([12]; at 100.0 µM): 90% (active) | growth inhibition ([13]; at 1.2 µM): 33% | growth inhibition ([13]; at 3.7 µM): 98% (active) | growth inhibition ([13]; at 11.0 µM): 97% (active) | growth inhibition ([13]; at 33.0 µM): 95% (active) | growth inhibition ([13]; at 100.0 µM): 88% (active) | growth inhibition [14, 17]: 93% (active) | growth inhibition [14, 18]: 92% (active) | growth inhibition ([14]; at 50.0 µM): 93% (active) | growth inhibition ([15]; at 1.2 µM): 66% | growth inhibition ([15]; at 3.7 µM): 98% (active) | growth inhibition ([15]; at 11.0 µM): 96% (active) | growth inhibition ([15]; at 33.0 µM): 92% (active) | growth inhibition ([15]; at 100.0 µM): 86% (active)

Cc1cc(C)c2[s+]snc2c1
growth inhibition ([16]; at 1.2 µM): -36% | growth inhibition ([16]; at 3.7 µM): 1% | growth inhibition ([16]; at 11.0 µM): 1% | growth inhibition ([16]; at 33.0 µM): 9% | growth inhibition ([16]; at 100.0 µM): 26% | growth inhibition ([3]; at 1.2 µM): 1% | growth inhibition ([3]; at 3.7 µM): 3% | growth inhibition ([3]; at 11.0 µM): 6% | growth inhibition ([3]; at 33.0 µM): 12% | growth inhibition ([3]; at 100.0 µM): 23% | growth inhibition ([4]; at 1.2 µM): 0% | growth inhibition ([4]; at 3.7 µM): 1% | growth inhibition [4, 17]: -5% | growth inhibition ([4]; at 11.0 µM): 3% | growth inhibition ([4]; at 33.0 µM): 9% | growth inhibition [4, 18]: 23% | growth inhibition ([4]; at 50.0 µM): 50.5% | growth inhibition ([4]; at 100.0 µM): 20% | growth inhibition ([5]; at 1.2 µM): -3% | growth inhibition ([5]; at 3.7 µM): -5% | growth inhibition [5, 17]: -6% | growth inhibition ([5]; at 11.0 µM): -3% | growth inhibition ([5]; at 33.0 µM): 10% | growth inhibition [5, 18]: 68% | growth inhibition ([5]; at 50.0 µM): 50.2% | growth inhibition ([5]; at 100.0 µM): 29% | growth inhibition ([6]; at 1.2 µM): 2% | growth inhibition ([6]; at 3.7 µM): 4% | growth inhibition ([6]; at 11.0 µM): 5% | growth inhibition ([6]; at 33.0 µM): 9% | growth inhibition ([6]; at 100.0 µM): 21% | growth inhibition [7, 17]: -1% | growth inhibition [7, 18]: 31% | growth inhibition ([7]; at 50.0 µM): 79% (active) | growth inhibition ([8]; at 1.2 µM): -7% | growth inhibition ([8]; at 3.7 µM): -7% | growth inhibition ([8]; at 11.0 µM): -4% | growth inhibition ([8]; at 33.0 µM): -1% | growth inhibition ([8]; at 100.0 µM): 17% | growth inhibition [9, 17]: -19% | growth inhibition [9, 18]: 19% | growth inhibition ([9]; at 50.0 µM): 33.1% | growth inhibition ([10]; at 1.2 µM): -4% | growth inhibition ([10]; at 3.7 µM): -4% | growth inhibition [10, 17]: -5% | growth inhibition ([10]; at 11.0 µM): -5% | growth inhibition ([10]; at 33.0 µM): 1% | growth inhibition [10, 18]: 61% | growth inhibition ([10]; at 50.0 µM): 52% | growth inhibition ([10]; at 100.0 µM): 30% | growth inhibition ([11]; at 1.2 µM): -2% | growth inhibition ([11]; at 3.7 µM): 1% | growth inhibition ([11]; at 11.0 µM): 3% | growth inhibition ([11]; at 33.0 µM): 7% | growth inhibition ([11]; at 100.0 µM): 30% | growth inhibition ([12]; at 1.2 µM): 1% | growth inhibition ([12]; at 3.7 µM): 1% | growth inhibition ([12]; at 11.0 µM): 0% | growth inhibition ([12]; at 33.0 µM): 4% | growth inhibition ([12]; at 100.0 µM): 19% | growth inhibition ([13]; at 1.2 µM): 4% | growth inhibition ([13]; at 3.7 µM): 7% | growth inhibition ([13]; at 11.0 µM): 8% | growth inhibition ([13]; at 33.0 µM): 17% | growth inhibition ([13]; at 100.0 µM): 36% | growth inhibition [14, 17]: 2% | growth inhibition [14, 18]: 34% | growth inhibition ([14]; at 50.0 µM): 76% (active) | growth inhibition ([15]; at 1.2 µM): 7% | growth inhibition ([15]; at 3.7 µM): 9% | growth inhibition ([15]; at 11.0 µM): 6% | growth inhibition ([15]; at 33.0 µM): 27% | growth inhibition ([15]; at 100.0 µM): 49%
